Reference: publication PMC5540273 (PLoS ONE, 2017)
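Note: KINOMEscan kinase panel screen.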

Each compound was assayed on SRPK3. Details: concentration: 1 μM, replicates: in singlicate; n = 1.
In the case of [2H]C([2H])(c1cccc(C(F)(F)F)c1C)n1ccn2c(=O)nc(N3CCOCC3)cc12 [GSK2336394], the “%Inh” value is reported as 0%.
N#Cc1c(N2CCOCC2)sc(-c2ccn[nH]2)c1-c1ccc(Cl)cc1 was tested, and the “%Inh” value was 0%.
CN(C1=C(c2ccccc2)C(=O)NC1=O)c1ccccc1 [SB-334860] was tested, and the “%Inh” value was 0%.
Cc1cn2c(=O)cc(N3CCOCC3)nc2n1Cc1cccc(Cl)c1Cl [GSK2334006] was tested, and the “%Inh” value was 0%.
For Fc1ccc(-c2ncn(CCCN3CCOCC3)c2-c2cccnc2)cc1 [SB-211743], the “%Inh” value was 0%.
For O=c1cc(N2CCOCC2)nc2n(Cc3cccc(F)c3)ccn12 [GSK2297430], the “%Inh” value was 7%.
With O=C(Nc1cccc(-c2nn3ncccc3c2-c2ccnc(Nc3cccc(C(F)(F)F)c3)n2)c1)c1c(F)cccc1F [GSK299495] the “%Inh” value was 0%.
Cc1c2ccc(N(C)c3ccnc(Nc4cccc(S(N)(=O)=O)c4)n3)cc2nn1Cc1ccccc1.Cl.Cl [GW787226] was tested, and the “%Inh” value was 2%.
For O=C(Nc1n[nH]c2cc(-c3cccc(F)c3)ccc12)C1CC1 [SB-735464], the “%Inh” value was 37%.
In the case of CCCCCc1nc2c(N)ncnc2n1CCCCC [SKF-97255], the “%Inh” value is reported as 0%.
In the case of Cc1ccc(C(=O)NCC(N)=O)cc1-n1c(C)cc(OCc2ccc(F)cc2F)c(Br)c1=O, the “%Inh” value is reported as 21%.
NCC(NC(=O)c1cc(-c2cn[nH]c2)c(-c2ccnc3[nH]ccc23)s1)c1ccccc1.O=C(O)C(F)(F)F.O=C(O)C(F)(F)F (stereo not drawn) [GSK1325775] was tested, and the “%Inh” value was 37%.
For COc1ccc(Nc2nccc(N3CCC(NC(=O)Nc4cccc(C(C)=O)c4)C3)n2)cc1 (stereo not drawn) [GSK1379731], the “%Inh” value was 0%.
COCCNC(=O)c1ccc(-c2cc(C(=O)NC3CC3)cc(F)c2C)cc1 [GW868318] was tested, and the “%Inh” value was 20%.
In the case of COC(=O)Nc1nc2cc(Oc3ccc(NC(=O)Nc4cc(F)ccc4F)cc3)ccc2[nH]1.Cl [GW701424], the “%Inh” value is reported as 0%.
With O=C(c1ccc(-c2cc(-c3c[nH]nc3-c3ccccn3)ccn2)cc1)N1CCOCC1 [GW812171] the “%Inh” value was 4%.
For NS(=O)(=O)c1cccc(-c2ccc3nccc(-c4cccc(S(N)(=O)=O)c4)c3c2)c1 [GW867253], the “%Inh” value was 23%.
With CN1c2ccc(CNc3ccc(F)cc3)cc2-c2c(cnn2C)S1(=O)=O the “%Inh” value was 0%.
In the case of O=c1cc(N2CCOCC2)nc2n(Cc3cccc(C(F)(F)F)c3)ccn12 [GSK2297543], the “%Inh” value is reported as 0%.
For Nc1nccc(-c2c(-c3ccc(F)cc3)ncn2C2CCN(CC(F)(F)F)CC2)n1 [SB-236560], the “%Inh” value was 6%.
With O=c1cc(N2CCOCC2)nc2n(Cc3cccc(Cl)c3Cl)c(C3CC3)nn12 [GSK2358994] the “%Inh” value was 0%.
Fc1ccc(-c2ncn(CCCN3CCOCC3)c2-c2ccccn2)cc1 [SB-211742] was tested, and the “%Inh” value was 3%.
With CC(C)Oc1ccc2c(-c3ccnc(Nc4ccc(N5CCN(C)CC5)cc4)n3)cnn2n1 [GW696155] the “%Inh” value was 79%.
With COc1ccc(COc2cc(-n3cnc4ccccc43)sc2C(N)=O)cc1 [GSK1024304] the “%Inh” value was 17%.
C[C@@H](Oc1cc(-n2cnc3ccc(NC(=O)NC(C)(C)C)cc32)sc1C(N)=O)c1ccccc1Cl [GSK346294] was tested, and the “%Inh” value was 0%.
For Cl.Nc1ncnc2occ(-c3ccc(NC(=O)Nc4cc(C(F)(F)F)ccc4F)cc3)c12 [SB-707548], the “%Inh” value was 0%.
With COc1cc2c(cc1OCCN1CCN(C)CC1)ncc1c3ccc(C#N)cc3[nH]c21 the “%Inh” value was 0%.
In the case of O=C(NCCNc1ccnc(Nc2ccc(F)cc2)n1)Nc1ccccc1F [GSK1379880], the “%Inh” value is reported as 2%.
For O=C(NCCNc1ccnc(Nc2ccc(F)cc2)n1)c1cc2ccccc2s1 [GSK1379874], the “%Inh” value was 0%.
For COc1cc2ncn(-c3cc(OCc4sccc4Cl)c(C(N)=O)s3)c2cc1OC [GSK448459], the “%Inh” value was 3%.
For Cc1cccc(-c2nc(-c3ccc(S(C)(=O)=O)cc3)sc2-c2ccncc2)c1, the “%Inh” value was 10%.
CCc1nc(-c2cccc(C)c2)c(-c2ccnc(NCc3ccccc3)c2)s1 was tested, and the “%Inh” value was 0%.
c1ccc(-c2cc(-c3c[nH]nc3-c3ccccn3)ccn2)cc1 [GW576604] was tested, and the “%Inh” value was 0%.
With COc1cc(Nc2nccc(N3CCC(NC(=O)c4cccc(NC(C)=O)c4)C3)n2)cc(OC)c1OC (stereo not drawn) [GSK1379754] the “%Inh” value was 16%.
With Cn1ccc2ncnc(Oc3ccc(NC(=O)Nc4ccncc4)c(Cl)c3)c21 the “%Inh” value was 0%.
For Cl.Oc1cccc(Nc2ccnc3cc(-c4ccncc4)ccc23)c1 [GW494601], the “%Inh” value was 0%.

The compounds below were run on STK16. Details: concentration: 1 μM, replicates: in singlicate; n = 1.
[2H]C([2H])(c1cccc(C(F)(F)F)c1C)n1ccn2c(=O)nc(N3CCOCC3)cc12 [GSK2336394] was tested, and the “%Inh” value was 0%.
With N#Cc1c(N2CCOCC2)sc(-c2ccn[nH]2)c1-c1ccc(Cl)cc1 the “%Inh” value was 33%.
With CN(C1=C(c2ccccc2)C(=O)NC1=O)c1ccccc1 [SB-334860] the “%Inh” value was 14%.
For Cc1cn2c(=O)cc(N3CCOCC3)nc2n1Cc1cccc(Cl)c1Cl [GSK2334006], the “%Inh” value was 14%.
With Fc1ccc(-c2ncn(CCCN3CCOCC3)c2-c2cccnc2)cc1 [SB-211743] the “%Inh” value was 0%.
In the case of O=c1cc(N2CCOCC2)nc2n(Cc3cccc(F)c3)ccn12 [GSK2297430], the “%Inh” value is reported as 14%.
O=C(Nc1cccc(-c2nn3ncccc3c2-c2ccnc(Nc3cccc(C(F)(F)F)c3)n2)c1)c1c(F)cccc1F [GSK299495] was tested, and the “%Inh” value was 3%.
For Cc1c2ccc(N(C)c3ccnc(Nc4cccc(S(N)(=O)=O)c4)n3)cc2nn1Cc1ccccc1.Cl.Cl [GW787226], the “%Inh” value was 55%.
O=C(Nc1n[nH]c2cc(-c3cccc(F)c3)ccc12)C1CC1 [SB-735464] was tested, and the “%Inh” value was 5%.
CCCCCc1nc2c(N)ncnc2n1CCCCC [SKF-97255] was tested, and the “%Inh” value was 9%.
In the case of Cc1ccc(C(=O)NCC(N)=O)cc1-n1c(C)cc(OCc2ccc(F)cc2F)c(Br)c1=O, the “%Inh” value is reported as 10%.
In the case of NCC(NC(=O)c1cc(-c2cn[nH]c2)c(-c2ccnc3[nH]ccc23)s1)c1ccccc1.O=C(O)C(F)(F)F.O=C(O)C(F)(F)F (stereo not drawn) [GSK1325775], the “%Inh” value is reported as 46%.
With COc1ccc(Nc2nccc(N3CCC(NC(=O)Nc4cccc(C(C)=O)c4)C3)n2)cc1 (stereo not drawn) [GSK1379731] the “%Inh” value was 14%.
With COCCNC(=O)c1ccc(-c2cc(C(=O)NC3CC3)cc(F)c2C)cc1 [GW868318] the “%Inh” value was 0%.
COC(=O)Nc1nc2cc(Oc3ccc(NC(=O)Nc4cc(F)ccc4F)cc3)ccc2[nH]1.Cl [GW701424] was tested, and the “%Inh” value was 0%.
For O=C(c1ccc(-c2cc(-c3c[nH]nc3-c3ccccn3)ccn2)cc1)N1CCOCC1 [GW812171], the “%Inh” value was 0%.
In the case of NS(=O)(=O)c1cccc(-c2ccc3nccc(-c4cccc(S(N)(=O)=O)c4)c3c2)c1 [GW867253], the “%Inh” value is reported as 12%.
With CN1c2ccc(CNc3ccc(F)cc3)cc2-c2c(cnn2C)S1(=O)=O the “%Inh” value was 0%.
For O=c1cc(N2CCOCC2)nc2n(Cc3cccc(C(F)(F)F)c3)ccn12 [GSK2297543], the “%Inh” value was 0%.
Nc1nccc(-c2c(-c3ccc(F)cc3)ncn2C2CCN(CC(F)(F)F)CC2)n1 [SB-236560] was tested, and the “%Inh” value was 0%.
In the case of O=c1cc(N2CCOCC2)nc2n(Cc3cccc(Cl)c3Cl)c(C3CC3)nn12 [GSK2358994], the “%Inh” value is reported as 10%.
In the case of Fc1ccc(-c2ncn(CCCN3CCOCC3)c2-c2ccccn2)cc1 [SB-211742], the “%Inh” value is reported as 0%.
With CC(C)Oc1ccc2c(-c3ccnc(Nc4ccc(N5CCN(C)CC5)cc4)n3)cnn2n1 [GW696155] the “%Inh” value was 98.8%.
For COc1ccc(COc2cc(-n3cnc4ccccc43)sc2C(N)=O)cc1 [GSK1024304], the “%Inh” value was 0%.
With C[C@@H](Oc1cc(-n2cnc3ccc(NC(=O)NC(C)(C)C)cc32)sc1C(N)=O)c1ccccc1Cl [GSK346294] the “%Inh” value was 22%.
With Cl.Nc1ncnc2occ(-c3ccc(NC(=O)Nc4cc(C(F)(F)F)ccc4F)cc3)c12 [SB-707548] the “%Inh” value was 8%.
With COc1cc2c(cc1OCCN1CCN(C)CC1)ncc1c3ccc(C#N)cc3[nH]c21 the “%Inh” value was 10%.
With O=C(NCCNc1ccnc(Nc2ccc(F)cc2)n1)Nc1ccccc1F [GSK1379880] the “%Inh” value was 4%.
With O=C(NCCNc1ccnc(Nc2ccc(F)cc2)n1)c1cc2ccccc2s1 [GSK1379874] the “%Inh” value was 5%.
In the case of COc1cc2ncn(-c3cc(OCc4sccc4Cl)c(C(N)=O)s3)c2cc1OC [GSK448459], the “%Inh” value is reported as 21%.
In the case of Cc1cccc(-c2nc(-c3ccc(S(C)(=O)=O)cc3)sc2-c2ccncc2)c1, the “%Inh” value is reported as 19%.
With CCc1nc(-c2cccc(C)c2)c(-c2ccnc(NCc3ccccc3)c2)s1 the “%Inh” value was 19%.
With c1ccc(-c2cc(-c3c[nH]nc3-c3ccccn3)ccn2)cc1 [GW576604] the “%Inh” value was 0%.
With COc1cc(Nc2nccc(N3CCC(NC(=O)c4cccc(NC(C)=O)c4)C3)n2)cc(OC)c1OC (stereo not drawn) [GSK1379754] the “%Inh” value was 64%.
In the case of Cn1ccc2ncnc(Oc3ccc(NC(=O)Nc4ccncc4)c(Cl)c3)c21, the “%Inh” value is reported as 10%.
For Cl.Oc1cccc(Nc2ccnc3cc(-c4ccncc4)ccc23)c1 [GW494601], the “%Inh” value was 26%.
